# Laboratory results taken from PubChem BioAssay (NCI).
# This is part of a sample that, as a whole, favours compounds with a hit. Of some 79,000 tested, about 15% had one in any assay. A number with no mark means an inactive call. Activity calls are given as the source filed them. Cut-off read from the data, not from the text of the source: active = growth inhibition above about 70%; inactive = the rest.
# Legend:
# [1] = NCI Yeast Anticancer Drug Screen. Data for the rad52 strain (AID 147);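 note: 0% = growth of vehicle-treated control cultures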; details: S. cerevisiae rad52 mutant growth inhibition, stronger effect = higher value
# Outline: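 Vehicle-treated cultures served as the reference for growth inhibition of compound-exposed yeast bearing a DNA repair mutation.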
# [2] = NCI Yeast Anticancer Drug Screen. Data for the wt1 strain (AID 149);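 note: 0% = growth of vehicle-treated wt1 cultures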; details: S. cerevisiae wt1 strain (SPY 50644) growth inhibition, stronger effect = higher value
# Outline: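 Using yeast strain wt1, compound-induced growth inhibition was determined against vehicle-treated cultures.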
# [3] = NCI Yeast Anticancer Drug Screen. Data for the rad50EPP+ strain (AID 151);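 note: 0% = growth of vehicle-treated control cultures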; details: S. cerevisiae rad50 mutant strain, stronger effect = higher value
# Outline: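 In this screen, rad50EPP+ yeast were exposed to compounds. Growth inhibition was scored against vehicle-treated controls.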
# [4] = NCI Yeast Anticancer Drug Screen. Data for the mgt1 strain (AID 153); details: S. cerevisiae mgt1 mutant growth inhibition, stronger effect = higher value
# Outline: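 mgt1 strain exposed; growth vs vehicle control recorded as inhibition.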
# [5] = NCI Yeast Anticancer Drug Screen. Data for the rad50 strain (AID 155);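 note: 0% = growth of vehicle-only cultures of the same strain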; details: S. cerevisiae rad50 strain growth inhibition, stronger effect = higher value
# Outline: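 Relative growth inhibition (compound vs vehicle) was measured in yeast with a defined repair-gene alteration.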
# [6] = NCI Yeast Anticancer Drug Screen. Data for the mec2-1 strain (AID 157); details: S. cerevisiae mec2-1 strain, stronger effect = higher value
# Outline: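 Vehicle-treated cultures served as reference for growth inhibition of compound-exposed mec2-1 yeast.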
# [7] = NCI Yeast Anticancer Drug Screen. Data for the sgs1 mgt1 strain (AID 161);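 note: 0% = growth of cultures given vehicle only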; details: S. cerevisiae sgs1 mgt1 strain, stronger effect = higher value
# Outline: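 Inhibition of yeast growth, normalised to vehicle-treated controls, is reported for a strain bearing genetic alterations in DNA damage repair.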
# [8] = NCI Yeast Anticancer Drug Screen. Data for the CLN2oe strain (AID 163);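 note: 0% = growth of vehicle-only control cultures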; details: S. cerevisiae CLN2oe strain, stronger effect = higher value
# Outline: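 Inhibition relative to vehicle-treated yeast is reported. Cells: strain with genetic alteration in cell-cycle control, grown with compound.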
# [9] = NCI Yeast Anticancer Drug Screen. Data for the cln2 rad14 strain (AID 165);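 note: 0% = growth equal to vehicle treated cultures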; details: S. cerevisiae cln2 rad14 strain, stronger effect = higher value
# Outline: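 Each compound was tested on cln2 rad14 yeast. Inhibition of growth was calculated against vehicle-exposed controls.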
# [10] = NCI Yeast Anticancer Drug Screen. Data for the bub3 strain (AID 167); details: S. cerevisiae bub3 mutant strain, stronger effect = higher value
# Outline: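 Screening used yeast with an engineered genetic alteration affecting cell cycle control. Compound-exposed cultures were compared with vehicle cultures, and reduced growth was taken as inhibition.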
# [11] = NCI Yeast Anticancer Drug Screen. Data for the wt2 strain (AID 169);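 note: 0% = growth of vehicle-treated yeast cultures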; details: S. cerevisiae wt2 strain growth inhibition, stronger effect = higher value
# Outline: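 Inhibition of yeast growth was determined after compound treatment, normalised to controls receiving only vehicle.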
# [12] = NCI Yeast Anticancer Drug Screen. Data for the mlh1 strain (AID 171);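 note: 0% = growth of vehicle-treated control cultures of the same strain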; details: S. cerevisiae mlh1 strain growth inhibition, stronger effect = higher value
# Outline: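 Vehicle-normalised growth inhibition of a repair- or checkpoint-altered yeast strain following compound treatment.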
# [13] = NCI Yeast Anticancer Drug Screen. Data for the sgs1 strain (AID 173);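 note: 0% = growth of vehicle-only control cultures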; details: S. cerevisiae sgs1 mutant, stronger effect = higher value
# Outline: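 Screen format: yeast with repair or checkpoint alterations, compound exposure, growth read relative to vehicle.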
# [14] = NCI Yeast Anticancer Drug Screen. Data for the mlh1 rad18 strain (AID 175); details: S. cerevisiae mlh1 rad18 strain growth inhibition, stronger effect = higher value
# Outline: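 Vehicle-treated cultures served as the reference for growth inhibition in a yeast strain carrying DNA damage repair alterations exposed to each compound.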
# [15] = NCI Yeast Anticancer Drug Screen. Data for the rad18 strain (AID 177); details: S. cerevisiae rad18 mutant growth inhibition, stronger effect = higher value
# Outline: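 Test articles were incubated with altered yeast defective in DNA damage repair. Results are given as inhibition of growth versus vehicle.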
# [16] = NCI Yeast Anticancer Drug Screen. Data for the rad14 strain (AID 159);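 note: 0% = growth of vehicle-treated control cultures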; details: S. cerevisiae rad14 strain growth inhibition, stronger effect = higher value
# Outline: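 Screen for anticancer potential: a yeast strain altered in DNA damage repair is grown with compound, and reduced growth is quantified against vehicle controls.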
# [17] = at 5.0 µM (retest, dose inferred, filed as 0.5)
# [18] = at 50.0 µM (retest, dose inferred, filed as 5.0)
compound,measurement,setting,value
ClCCn1c(CCl)nc2ccc(Cl)cc21,growth inhibition,[1]; at 1.2 µM,-34%
same,growth inhibition,[1]; at 3.7 µM,-41%
same,growth inhibition,[1]; at 11.0 µM,-8%
same,growth inhibition,[1]; at 33.0 µM,69%
same,growth inhibition,[1]; at 100.0 µM,98% (active)
same,growth inhibition,[2]; at 1.2 µM,-52%
same,growth inhibition,[2]; at 3.7 µM,-61%
same,growth inhibition,[2]; at 11.0 µM,-53%
same,growth inhibition,[2]; at 33.0 µM,52%
same,growth inhibition,[2]; at 100.0 µM,97% (active)
same,growth inhibition,[3]; at 1.2 µM,-12%
same,growth inhibition,[3]; at 3.7 µM,6%
same,growth inhibition,[3]; at 11.0 µM,9%
same,growth inhibition,[3]; at 33.0 µM,48%
same,growth inhibition,[3]; at 100.0 µM,91% (active)
same,growth inhibition,[4]; at 1.2 µM,-29%
same,growth inhibition,[4]; at 3.7 µM,-32%
same,growth inhibition,[4]; at 11.0 µM,-16%
same,growth inhibition,[4]; at 33.0 µM,71% (active)
same,growth inhibition,[4]; at 100.0 µM,98% (active)
same,growth inhibition,[5]; at 1.2 µM,-20%
same,growth inhibition,[5]; at 3.7 µM,-11%
same,growth inhibition,[5]; [17],19%
same,growth inhibition,[5]; at 11.0 µM,-3%
same,growth inhibition,[5]; at 33.0 µM,63%
same,growth inhibition,[5]; [18],54%
same,growth inhibition,[5]; at 50.0 µM,72.7% (active)
same,growth inhibition,[5]; at 100.0 µM,97% (active)
same,growth inhibition,[6]; at 1.2 µM,-27%
same,growth inhibition,[6]; at 3.7 µM,-49%
same,growth inhibition,[6]; [17],18%
same,growth inhibition,[6]; at 11.0 µM,-10%
same,growth inhibition,[6]; at 33.0 µM,76% (active)
same,growth inhibition,[6]; [18],75% (active)
same,growth inhibition,[6]; at 50.0 µM,84% (active)
same,growth inhibition,[6]; at 100.0 µM,95% (active)
same,growth inhibition,[7]; [17],18%
same,growth inhibition,[7]; [18],73% (active)
same,growth inhibition,[7]; at 50.0 µM,83.6% (active)
same,growth inhibition,[8]; at 1.2 µM,4%
same,growth inhibition,[8]; at 3.7 µM,8%
same,growth inhibition,[8]; at 11.0 µM,34%
same,growth inhibition,[8]; at 33.0 µM,58%
same,growth inhibition,[8]; at 100.0 µM,97% (active)
same,growth inhibition,[9]; [17],7%
same,growth inhibition,[9]; [18],7%
same,growth inhibition,[9]; at 50.0 µM,41.2%
same,growth inhibition,[10]; at 1.2 µM,-20%
same,growth inhibition,[10]; at 3.7 µM,-25%
same,growth inhibition,[10]; [17],13%
same,growth inhibition,[10]; at 11.0 µM,-15%
same,growth inhibition,[10]; at 33.0 µM,60%
same,growth inhibition,[10]; [18],46%
same,growth inhibition,[10]; at 50.0 µM,81.5% (active)
same,growth inhibition,[10]; at 100.0 µM,96% (active)
same,growth inhibition,[11]; at 1.2 µM,-10%
same,growth inhibition,[11]; at 3.7 µM,-13%
same,growth inhibition,[11]; at 11.0 µM,8%
same,growth inhibition,[11]; at 33.0 µM,77% (active)
same,growth inhibition,[11]; at 100.0 µM,98% (active)
same,growth inhibition,[12]; at 1.2 µM,-30%
same,growth inhibition,[12]; at 3.7 µM,-31%
same,growth inhibition,[12]; at 11.0 µM,-18%
same,growth inhibition,[12]; at 33.0 µM,67%
same,growth inhibition,[12]; at 100.0 µM,98% (active)
same,growth inhibition,[13]; at 1.2 µM,-19%
same,growth inhibition,[13]; at 3.7 µM,-31%
same,growth inhibition,[13]; at 11.0 µM,10%
same,growth inhibition,[13]; at 33.0 µM,60%
same,growth inhibition,[13]; at 100.0 µM,98% (active)
same,growth inhibition,[14]; [17],26%
same,growth inhibition,[14]; [18],75% (active)
same,growth inhibition,[14]; at 50.0 µM,79% (active)
same,growth inhibition,[15]; at 1.2 µM,-29%
same,growth inhibition,[15]; at 3.7 µM,-14%
same,growth inhibition,[15]; at 11.0 µM,30%
same,growth inhibition,[15]; at 33.0 µM,78% (active)
same,growth inhibition,[15]; at 100.0 µM,98% (active)
CCOc1ccc(C(=O)CCC(=O)O)c(C)c1,growth inhibition,[1]; at 1.2 µM,-1%
same,growth inhibition,[1]; at 3.7 µM,0%
same,growth inhibition,[1]; at 11.0 µM,-5%
same,growth inhibition,[1]; at 33.0 µM,-1%
same,growth inhibition,[1]; at 100.0 µM,4%
same,growth inhibition,[2]; at 1.2 µM,3%
same,growth inhibition,[2]; at 3.7 µM,-1%
same,growth inhibition,[2]; at 11.0 µM,4%
same,growth inhibition,[2]; at 33.0 µM,5%
same,growth inhibition,[2]; at 100.0 µM,17%
same,growth inhibition,[3]; at 1.2 µM,-2%
same,growth inhibition,[3]; at 3.7 µM,-2%
same,growth inhibition,[3]; at 11.0 µM,0%
same,growth inhibition,[3]; at 33.0 µM,-3%
same,growth inhibition,[3]; at 100.0 µM,3%
same,growth inhibition,[4]; at 1.2 µM,-4%
same,growth inhibition,[4]; at 3.7 µM,-3%
same,growth inhibition,[4]; at 11.0 µM,1%
same,growth inhibition,[4]; at 33.0 µM,2%
same,growth inhibition,[4]; at 100.0 µM,21%
same,growth inhibition,[5]; at 1.2 µM,-2%
same,growth inhibition,[5]; at 3.7 µM,4%
same,growth inhibition,[5]; [17],13%
same,growth inhibition,[5]; at 11.0 µM,1%
same,growth inhibition,[5]; at 33.0 µM,8%
same,growth inhibition,[5]; [18],14%
same,growth inhibition,[5]; at 100.0 µM,12%
same,growth inhibition,[6]; at 1.2 µM,0%
same,growth inhibition,[6]; at 3.7 µM,-7%
same,growth inhibition,[6]; [17],-10%
same,growth inhibition,[6]; at 11.0 µM,-16%
same,growth inhibition,[6]; at 33.0 µM,4%
same,growth inhibition,[6]; [18],13%
same,growth inhibition,[6]; at 100.0 µM,15%
same,growth inhibition,[16]; at 1.2 µM,0%
same,growth inhibition,[16]; at 3.7 µM,1%
same,growth inhibition,[16]; at 11.0 µM,7%
same,growth inhibition,[16]; at 33.0 µM,13%
same,growth inhibition,[16]; at 100.0 µM,25%
same,growth inhibition,[7]; [17],9%
same,growth inhibition,[7]; [18],4%
same,growth inhibition,[8]; at 1.2 µM,0%
same,growth inhibition,[8]; at 3.7 µM,-1%
same,growth inhibition,[8]; at 11.0 µM,4%
same,growth inhibition,[8]; at 33.0 µM,12%
same,growth inhibition,[8]; at 100.0 µM,20%
same,growth inhibition,[10]; at 1.2 µM,-9%
same,growth inhibition,[10]; at 3.7 µM,-11%
same,growth inhibition,[10]; [17],-17%
same,growth inhibition,[10]; at 11.0 µM,-1%
same,growth inhibition,[10]; at 33.0 µM,-8%
same,growth inhibition,[10]; [18],14%
same,growth inhibition,[10]; at 100.0 µM,36%
same,growth inhibition,[11]; at 1.2 µM,1%
same,growth inhibition,[11]; at 3.7 µM,2%
same,growth inhibition,[11]; at 11.0 µM,2%
same,growth inhibition,[11]; at 33.0 µM,6%
same,growth inhibition,[11]; at 100.0 µM,16%
same,growth inhibition,[12]; at 1.2 µM,-2%
same,growth inhibition,[12]; at 3.7 µM,-6%
same,growth inhibition,[12]; at 11.0 µM,-10%
same,growth inhibition,[12]; at 33.0 µM,3%
same,growth inhibition,[12]; at 100.0 µM,12%
same,growth inhibition,[13]; at 1.2 µM,0%
same,growth inhibition,[13]; at 3.7 µM,-1%
same,growth inhibition,[13]; at 11.0 µM,1%
same,growth inhibition,[13]; at 33.0 µM,1%
same,growth inhibition,[13]; at 100.0 µM,8%
same,growth inhibition,[14]; [17],16%
same,growth inhibition,[14]; [18],-1%
same,growth inhibition,[15]; at 1.2 µM,-2%
same,growth inhibition,[15]; at 3.7 µM,-4%
same,growth inhibition,[15]; at 11.0 µM,-6%
same,growth inhibition,[15]; at 33.0 µM,-16%
same,growth inhibition,[15]; at 100.0 µM,-17%
